Compound activity: PubChem BioAssay, National Center for Advancing Translational Sciences (NCATS)
Most compounds without a hit are left out; they make up all but 6.6% or so of the library.
HT1080NT lethal – qHTS for induction of synthetic lethality in tumor cells producing 2HG: qHTS for the HT-1080-NT fibrosarcoma cell line | HT-1080-NT fibrosarcoma viability, CellTiter-Glo ATP luminescence, 48 h | Potency, µM (doses to about 46.1 µM), for the others: at the top dose activity, negative = less viability, actives largely listed as cytotoxic | hit rate 1.6% among 360,000 | AID 686970, 2013;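 also: NT is the 2HG producing partner of a matched IDH1 knockdown line; 0% = DMSO-treated cells and -100% = media-only wells without cells; nearly all actives have a fitted effect of over 55% in size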
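A 48-hour cytotoxicity screen used HT-1080-NT cells plated 2 hours before compound delivery. ATP-based CellTiter-Glo luminescence measured viability, normalized to DMSO and no-cell controls.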
KB-3-1 cytotox – qHTS assay for MDR1-selective chemotherapeutics: Primary screen using the parental adenocarcinoma cell KB-3-1 | Potency, µM (series often up to 46.1 µM), hits mostly cytotoxic | hit rate 1.4% among 400,000 | KB-3-1 viability, CellTiter-Glo ATP luminescence, 72 h; also: % is scaled to controls: 0 for no effect and ±100 for the full control effect; nearly all actives have a fitted effect of over 60% in size
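Viability of parental KB-3-1 cells, measured by CellTiter-Glo luminescence, followed a 72 h incubation at 37 °C with pinned compounds in phenol-red-free DMEM containing 10% FBS.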
HepG2 viability – qHTS for Inhibitors of TGF-b: Cytotox Counterscreen | HepG2 CAGA-GFP viability, ATP luminescence, 18 h | Potency, µM (series often up to 46.1 µM), for the others: at the top dose activity change, negative = cytotoxicity, actives largely listed as cytotoxic | hit rate 0.76% among 410,000
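HepG2 CAGA-GFP cells (1000/well, DMEM with 1% FBS) received compound, then TGF-beta at 500 pg/mL final, and were incubated 18 hours at 37 degrees C. Viability was read by CellTiter-Glo luminescence. Media-only wells were set as complete cell-killing and DMSO as no toxicity.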
KB-V1 cytotox – qHTS assay for MDR1-selective chemotherapeutics: Primary screen using the drug-selected MDR subline cells KB-V1; AID 1347076, 2019; hit rate 3.4% among 400,000; KB-V1 MDR cells viability, CellTiter-Glo, 72 h; Potency, µM (titrated, usually from 46.1 µM), hits mostly cytotoxic; also: % is scaled to controls: 0 for no effect and ±100 for the full control effect; nearly all actives have a fitted effect of over 60% in size
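Drug-selected KB-V1 cells, grown in DMEM lacking phenol red with 10% FBS, receive compound titrations; after three days at 37 degrees C, surviving cell ATP is quantified by CellTiter-Glo luminescence and responses normalized and curve-fitted.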
TGFb inhibitor – qHTS for Inhibitors of TGF-b | HepG2 CAGA-GFP TGF-b/SMAD3 reporter, GFP fluorescence, 18 h; TGF-beta stimulated, 500 pg/mL final | Potency, µM (titrated, usually from 46.1 µM), for inactives: at the top dose activity, negative = inhibition, hits mostly inhibitors | hit rate 1.2% among 410,000 | AID 588855, 2011; also: % is scaled to controls: 0 for no effect and ±100 for the full control effect; nearly all actives have a fitted effect of over 65% in size
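HEPG2 CAGA-GFP cells (1000/well, DMEM with 1% FBS) were pre-incubated 2 h at 37 degrees C, given compound by pin tool, then stimulated with TGF-beta at 500 pg/mL final for 18 h before per-cell GFP fluorescence imaging.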
HT1080 IDH1KD tx – qHTS for induction of synthetic lethality in tumor cells producing 2HG: qHTS for the HT-1080-IDH1KD cell line. HT-1080 IDH1 knockdown viability, ATP luminescence, 48 h. hit rate 2% among 360,000. Potency, µM (doses to about 46.1 µM), for the others: top-dose activity, negative = toxicity, usual class: cytotoxic;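 also: 0% = DMSO wells and -100% = cell-free medium wells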
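% activity derives from luminescence (CellTiter-Glo), normalised to DMSO and no-cell wells. HT-1080-IDH1KD cells, 750/well, had 48 h compound exposure at 37 °C.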
* hit, by the source's call; i = inactive; ? = inconclusive; / = not tested or not shown; [ ] = dose if it differs, or a comment. Calls follow the shape of the dose curve; as a rule, active = well fitted curve in the direction sought with a large enough effect; inconclusive = small, poorly fitted or top-dose-only effect, or another doubt; inactive = no such curve, though single readings can be large; an effect the other way counts as inactive or inconclusive. Potency is read from the fitted curve at half-maximal effect.

SMILES | HT1080NT lethal | KB-3-1 cytotox | HepG2 viability | KB-V1 cytotox | TGFb inhibitor | HT1080 IDH1KD tx
Cc1cc(C(=O)CN2C(=O)C(=O)N(CCC3=CCCCC3)C2=O)c(C)n1C | -4% | i | -1% | 23µM* | 5% | -2%
Cn1c(-c2ccccc2)c(C(=O)CCl)c2ccccc21 | 15µM* | ? | -55% | ? | ? | 10µM*
O=C1C(Cc2cccc([N+](=O)[O-])c2)SC(=Nc2ccccc2)N1c1ccccc1 (configuration not stated) | -1% | i | -23% | 21µM* | 0% | 0%
Cc1ccccc1NC(=S)N/N=C/c1ccc(O)cc1O | ? | ? | -4% | i | -21% | 10µM*
O=c1cccccc1NCc1ccccc1 | 2% | i | -7% | i | -13% | 0%
Cc1ccc(OCCCCNC2CCCC(C)C2C)c(C)c1 (configuration not stated) | 21µM* | 23µM* | -94% | 21µM* | ? | ?
CC(C)(C)NS(=O)(=O)c1ccc(CCC(=O)Nc2ccc3c(c2)OCO3)cc1 | -19% | i | -80% | i | 0% | -5%[9.24 µM]
CCCN(CCC)C(=O)Cn1c(=O)n(-c2ccccc2)c(=O)c2c3c(sc21)CCCC3 | / | i | -1% | i | 6% | /
C=CCOC(=O)C1=C(C)NC(SC)=C(C#N)C1c1cccs1 (configuration not stated) | 9.2µM* | 12µM* | -19% | 6.5µM* | 2% | 18µM*
CCCCC12CN3CC(C)(CN(C1)C31C(=O)N(C)c3ccc(C)cc31)C2=O (configuration not stated) | -6% | i | -14% | 9.2µM* | -11% | -3%
Cc1ccc(Cl)cc1-n1c(=O)c2sc3ccccc3c2n(CC(=O)NC2CCCCC2)c1=O | / | i | 7% | i | -18% | /
Cn1c(=O)c(=O)n(C)c2cc(N3CCCC3)c(NC(=O)c3ccc(C(C)(C)C)cc3)cc21 | / | i | -15% | i | -14% | /
O=S(=O)(Nc1cccc(-c2nc3cccnc3s2)c1)c1ccc2c(c1)CCCC2 | 2% | i | 10µM* | i | 13µM* | -8%
COc1ccc(N2CCN(C(=O)c3ccc4c(c3)OCO4)CC2)cc1 | 11% | i | 11% | 21µM* | -4% | 6%
COc1cc(NC(=S)N2CCN(c3ccccn3)CC2)c(OC)cc1Cl | 0% | i | -15% | 18µM* | -15% | -3%
CCC(=O)Nc1cc2c(cc1C(=O)CC)OCCO2 | 0% | i | 5% | 21µM* | -1% | 16%
COc1ccc(-c2cc(C(=O)NCCc3ccc(OC)c(OC)c3)c3ccccc3n2)cc1 | / | / | -27% | / | -21% | /
CC(C)c1ccc(NC(=O)Nc2nc(C(N)c3ccccc3Cl)cs2)cc1 (configuration not stated) | ? | i | -102% | ? | ? | ?
CN1CCN(CCCNC(=O)c2cnn(-c3ccc(F)cc3)c2-n2cccc2)CC1 | / | i | -9% | i | 10% | /
COc1ccc(C)cc1NC(=O)c1cc(C2CC2)nc2c1c(C)nn2C1CCS(=O)(=O)C1 (configuration not stated) | 2% | i | -6% | 4.6µM* | 7% | -3%
Cc1ccc(-n2ncc(C(=O)Nc3cc(Cl)cc(Cl)c3)c2C2CCNCC2)cc1C | ? | i | -110% | i | ? | 21µM*
COc1ccc(CCNc2ncnc3c2c(-c2ccccc2)cn3-c2cccc(Cl)c2)cc1OC | / | / | -30% | / | -15% | /
CCOC(=O)Nc1sc2c(c1C(N)=O)CCCC2 | / | i | / | i | / | /
CCc1cccc(NC(=O)C2CCN(C(=O)c3cnn(-c4ccccc4)c3-n3cccc3)CC2)c1 | / | ? | -21% | ? | ? | /
Cc1ccccc1CN1CCC(n2nccc2NC(=O)CCCc2ccccc2)CC1 | 0% | i | 18µM* | i | -1% | -1%
SMILES | HT1080NT lethal | KB-3-1 cytotox | HepG2 viability | KB-V1 cytotox | TGFb inhibitor | HT1080 IDH1KD tx
CCOc1ccccc1/C=C(\C#N)C(=O)NC1CC1 | -3% | i | -12% | ? | 6% | -3%
O=C(NCc1cccs1)C1CCN(c2nccs2)CC1 | 5% | i | 7% | i | -7% | 10%
CCNC(=S)NNC(=O)c1cc(-c2ccccc2C)nc2ccccc12 | ? | i | -15% | 16µM* | -9% | ?
CCOc1ccc(CNCc2c(C(=O)O)n(Cc3ccc(OC)cc3)c3ccccc23)cc1 | / | ? | -29% | i | ? | /
COc1ccc(NC(=O)C2CCN(S(=O)(=O)c3ccc4[nH]c(=O)ccc4c3)CC2)cc1Cl | / | i | -15% | i | -1% | /
F[B-](F)(F)c1cc2ccccc2s1 | -7% | ? | -30% | i | 24% | 3%
COc1ccc(C(=O)Nc2ccc3[nH]ccc3c2)cc1 | 18µM* | 16µM* | -33% | 16µM* | -9% | 21µM*
O=C(CCc1ccc(Oc2cc([N+](=O)[O-])cc([N+](=O)[O-])c2)cc1)N1CCCCCC1 | -13% | ? | -38% | ? | 18µM* | -14%
COC(=O)C1=C(C(=O)OC)[C@@H]2N(C)c3ccc(OC)cc3[C@@]23C[C@@H](C(=O)OC)N(C(=O)c2ccc(Br)cc2)C3=N1 | 23µM* | ? | -29% | ? | ? | ?
C=CCOc1ccc(CN(C)C(=O)CNC(=O)c2ccc(-c3ccccc3)cc2)cc1 | -26% | 4.6µM* | -26% | 2.3µM* | ? | ?
CSc1ncc(C(=O)Nc2cc(Cl)ccc2C)c(-c2ccccc2)n1 | / | i | -1% | i | -23% | /
